# Reference: PubChem BioAssay (NCATS)
# Inconclusive results are not listed. A call without a number means that no potency is given here. Activity calls are given as the source filed them. Unless noted, calls come from the whole dose curve; as a rule, active = well fitted curve in the direction sought with a large enough effect; inconclusive = small, poorly fitted or top-dose-only effect, or another doubt; inactive = no such curve, though single readings can be large; an effect the other way counts as inactive or inconclusive.
# What was measured:
# [1] = Cell Viability - LYMP2-001 (AID 921); settings: LYMP2-001 lymphoblastoid cell viability; series mostly up to 92.2 µM;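 note: cells exposed to compound for 24 h at 37 °C; nearly all actives have a fitted effect of over 70% in size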; note: potency is the fitted concentration of half-maximal effect
# Method in brief: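 Steps: seed 2500 lymphoblastoid cells/well; 5 hr, 37 C; add compound; 24 hr, 37 C; CellTiter-Glo reagent, 30 min room temperature; read luminescence. Concentration-response modeled by Hill equation for AC50.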
# [2] = Confirmation and Secondary Assay for Modulators of Hemoglobin Beta Chain Splicing at IVS2 705 locus (AID 930); settings: HeLa EGFP-705 splicing reporter, GFP fluorescence, 48 h; series mostly up to 46.1 µM;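 note: HeLa cells stably expressing the EGFP-705 splicing reporter; GFP fluorescence per well restored by corrected splicing of the IVS2-705 intron in EGFP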
# Method in brief: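 First, HeLa EGFP-705 cells are seeded at 500/well in Optimem with 2% FCS and left overnight. Next, compound or DMSO is added for 2 days. Finally wells are laser-scanned and total peak GFP intensity scored.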
# [3] = MultiTox-Fluor Cytotoxicity Assay - LYMP1-001 - Dead Cells (AID 946); settings: LYMP1-001 lymphoblastoid cells, dead-cell protease fluorescence; series mostly up to 92.2 µM
# Method in brief: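 In this qHTS, 15 uM tetraoctylammonium bromide defined 100% and DMSO defined basal activity. Lymphoblastoid cells (LYMP1-001, 2500 per well) received compound for 16 hr at 37 C before a fluorogenic dead-cell substrate readout at 485/520 nm.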
# [4] = MultiTox-Fluor Cytotoxicity Assay - LYMP1-002 - Dead Cells (AID 960); settings: LYMP1-002 lymphoblastoid cells, dead-cell protease fluorescence; series mostly up to 46.1 µM; note: nearly all actives have a fitted effect of over 60% in size; note: potency is the fitted concentration of half-maximal effect
# Method in brief: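 Readout: fluorescence at 485/520 from cell-impermeant bis-AAF-R110 cleaved by proteases leaking from damaged cells. LYMP1-002 lymphoblastoid line, 16 hr compound treatment at 37 C, concentration-response in qHTS format; Hill-equation AC50 values.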
# [5] = qHTS Assay for Identification of Small Molecule Agonists for Thrombopoietin (TPO) Signaling Pathway (AID 917); settings: TPO signaling pathway reporter cells, agonist qHTS, stimulated with TPO at its EC50; series mostly up to 38.5 µM
# Method in brief: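 Cell-based luciferase reporter screen. Mouse Ba/F3 line stably expressing human TPO receptor; IL-3 removed overnight before plating. Co-treatment with compound and EC50 TPO (26 pM), 24 hrs at 37 C, then luminescence.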
# [6] = target: Muscarinic acetylcholine receptor M1 (Rattus norvegicus) (UniProt P08482); experiment: qHTS Assay for Antagonists of Acetylcholine Muscarinic M1 Receptor: Measurement of IP-One Response (AID 944); settings: CHO-M1 cells, IP-One HTRF, antagonist mode; series mostly up to 46.1 µM; note: nearly all actives have a fitted effect of over 75% in size
# Method in brief: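 Read-out: HTRF competition between d2-IP1 and Eu-cryptate anti-IP1 antibody, emission 620 and 665 nm. Stimulus was carbachol, EC80 (200 nM), for 30 min in M1-CHO cells (rat receptor), after 10 min compound pre-treatment.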
# [7] = target: Pyruvate kinase (Leishmania mexicana) (UniProt Q27686); experiment: qHTS Validation Assay for Inhibitors of Leishmania Mexicana Pyruvate Kinase (AID 945); settings: purified L. mexicana pyruvate kinase, enzyme activity, E451W mutant enzyme; series mostly up to 57.5 µM
# Method in brief: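 qHTS eight-point titrations against 0.2 nM LmPYK (E451W) in imidazole buffer pH 7.2 with 0.5 mM PEP, 0.1 mM ADP; 1 h, room temperature. Readout: PKLight luminescence, normalized to neutral DMSO wells.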
# [8] = target: Pyruvate kinase PKM (Homo sapiens) (UniProt P14618); experiment: qHTS Assay for Activators of Human Muscle Pyruvate Kinase (AID 954; active = well fitted curve in the direction sought with a large enough effect, not every such curve was filed as active); settings: purified human muscle pyruvate kinase, luciferase-coupled luminescence, 1 h; series mostly up to 57.5 µM
# Method in brief: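 Screening used highly purified human pyruvate kinase M2 under submaximal activity, with PEP at its Km and ADP below Km. After an hour at room temperature, ATP was read by luciferase luminescence.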
# [9] = qHTS Assay for Identification of Small Molecule Antagonists for Thrombopoietin (TPO) Signaling Pathway (AID 918); settings: TPO-dependent cell signaling reporter, antagonist mode; note: potency is the fitted concentration of half-maximal effect; nearly all actives have a fitted effect of over 60% in size
# Method in brief: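 Luminescence read-out: GPIIb-promoter luciferase in Ba/F3 cells carrying human TPO receptor. Compounds added with 26 pM TPO (EC50), 24 hrs, 37 C, 5% CO2; cells deprived of IL-3 overnight beforehand. Inhibition of signal scored.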
# [10] = target: Muscarinic acetylcholine receptor M1 (Rattus norvegicus) (UniProt P08482); experiment: qHTS Assay for Antagonists of Acetylcholine Muscarinic M1 Receptor: Kinetic Measurement of Intracellular Calcium Response (AID 943); settings: M1-expressing cells, kinetic intracellular calcium fluorescence; series mostly up to 35.3 µM;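 note: Fluo-4 calcium signal as peak divided by basal fluorescence over 4 min; nearly all actives have a fitted effect of over 75% in size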
# Method in brief: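 Read-out: peak over basal Fluo-4 fluorescence, kinetic at 1 Hz for 4 min after EC80 carbachol (100 nM final). Rat M1-CHO cells, dye loaded 1 h at 37C, compound added 10 min before agonist.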
# [11] = Cell Viability - LYMP1-002 - Assay at 16 hr (AID 948); settings: LYMP1-002 lymphoblastoid cell viability; series mostly up to 92.2 µM; note: potency is the fitted concentration of half-maximal effect
# Method in brief: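 Seed 2500 LYMP1-002 cells per well in complete medium and hold 5 hr at 37 C. Add compound across a concentration series and incubate 16 hr at 37 C. Add CellTiter-Glo, wait 30 min at room temperature, read luminescence.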
# [12] = MultiTox-Fluor Cytotoxicity Assay - LYMP1-003 - Dead Cells (AID 961); settings: LYMP1-003 lymphoblastoid cells, dead-cell protease fluorescence; series mostly up to 92.2 µM;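 note: cells exposed to compound for 16 h at 37 °C; nearly all actives have a fitted effect of over 70% in size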; note: potency is the fitted concentration of half-maximal effect
# Method in brief: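 Acute toxicity is scored as increased dead-cell protease activity in human lymphoblastoid LYMP1-003 cells after 16 h compound exposure in complete culture medium. Activity is normalized to DMSO basal and 15 uM tetraoctylammonium bromide as full response.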
# [13] = MultiTox-Fluor Cytotoxicity Assay - LYMP1-003 - Live Cells (AID 962); settings: LYMP1-003 lymphoblastoid cells, MultiTox-Fluor live-cell protease fluorescence; series mostly up to 92.2 µM;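 note: cells exposed to compound for 16 hours at 37 °C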; note: potency is the fitted concentration of half-maximal effect
# Method in brief: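 Readout: live-cell fluorescence (Ex/Em=405/510) from GF-AFC cleavage after 60 min MultiTox-Fluor reagent at room temperature. Lymphoblastoid LYMP1-003 cells, 16 hr compound treatment, 37 C. Concentration-response fitted to standard Hill equation for AC50.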
# [14] = Cell Viability - LYMP2-003 (AID 965); settings: LYMP2-003 lymphoblastoid cell viability; series mostly up to 92.2 µM;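 note: cells exposed to compounds for 24 h before reading; nearly all actives have a fitted effect of over 50% in size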; note: potency is the fitted concentration of half-maximal effect
# Method in brief: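 Seed 2500 lymphoblastoid cells/well; incubate 5 hr, 37 C; add compounds; incubate 24 hr, 37 C; add CellTiter-Glo, 30 min RT; read luminescence. AC50 from Hill fit.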
# [15] = Cell Viability - LYMP2-004 (AID 966); settings: LYMP2-004 lymphoblastoid cell viability, qHTS; series mostly up to 92.2 µM; note: nearly all actives have a fitted effect of over 65% in size; note: potency is the fitted concentration of half-maximal effect
# Method in brief: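 Luminescent ATP read-out (CellTiter-Glo, 30 min RT) after 24 hr compound exposure at 37 C; 2500 lymphoblastoid cells/well, complete medium. Decrease in ATP = cytotoxicity; AC50 from standard Hill model.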
# [16] = Cell Viability - LYMP2-005 (AID 967); settings: LYMP2-005 lymphoblastoid cell viability; series mostly up to 92.2 µM;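 note: cells exposed to compound for 24 h at 37 °C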; note: potency is the fitted concentration of half-maximal effect
# Method in brief: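 Acute cytotoxicity is scored as a concentration-dependent drop in intracellular ATP in human lymphoblastoid LYMP2-005 cells after 24 h compound treatment. ATP is quantified by luciferase luminescence, and AC50 is derived by Hill-equation modelling.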
# [17] = MultiTox-Fluor Cytotoxicity Assay - LYMP1-001 - Live Cells (AID 947); settings: LYMP1-001 lymphoblastoid cells, live-cell protease fluorescence viability; series mostly up to 92.2 µM
# [18] = MultiTox-Fluor Cytotoxicity Assay - LYMP1-002 - Live Cells (AID 955); settings: LYMP1-002 lymphoblastoid live-cell protease fluorescence viability; series mostly up to 46.1 µM;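 note: cells exposed to compound for 16 hours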
# Method in brief: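 LYMP1-002 lymphoblastoid cells; 2500 cells/well; 16 hr compound exposure, 37 C; MultiTox-Fluor reagent 60 min RT; live-cell fluorescence Ex/Em=405/510; qHTS concentration-response, Hill-equation AC50; tetraoctylammonium bromide positive control.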
# Sequence of Pyruvate kinase (Leishmania mexicana) (Q27686 2-499 E452W): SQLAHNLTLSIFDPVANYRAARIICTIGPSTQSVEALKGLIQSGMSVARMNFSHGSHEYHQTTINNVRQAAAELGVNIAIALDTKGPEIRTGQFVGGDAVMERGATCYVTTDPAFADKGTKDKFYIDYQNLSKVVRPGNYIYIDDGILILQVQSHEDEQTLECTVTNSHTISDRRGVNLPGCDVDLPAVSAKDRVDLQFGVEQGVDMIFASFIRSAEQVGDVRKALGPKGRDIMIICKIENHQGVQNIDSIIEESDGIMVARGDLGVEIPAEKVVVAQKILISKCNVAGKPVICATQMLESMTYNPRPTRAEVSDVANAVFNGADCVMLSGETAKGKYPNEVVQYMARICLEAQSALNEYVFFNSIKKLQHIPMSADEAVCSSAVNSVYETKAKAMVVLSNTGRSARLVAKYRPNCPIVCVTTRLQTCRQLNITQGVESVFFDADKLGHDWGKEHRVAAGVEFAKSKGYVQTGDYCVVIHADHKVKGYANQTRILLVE
# Sequence of Pyruvate kinase PKM (Homo sapiens) (P14618 whole entry, looked up): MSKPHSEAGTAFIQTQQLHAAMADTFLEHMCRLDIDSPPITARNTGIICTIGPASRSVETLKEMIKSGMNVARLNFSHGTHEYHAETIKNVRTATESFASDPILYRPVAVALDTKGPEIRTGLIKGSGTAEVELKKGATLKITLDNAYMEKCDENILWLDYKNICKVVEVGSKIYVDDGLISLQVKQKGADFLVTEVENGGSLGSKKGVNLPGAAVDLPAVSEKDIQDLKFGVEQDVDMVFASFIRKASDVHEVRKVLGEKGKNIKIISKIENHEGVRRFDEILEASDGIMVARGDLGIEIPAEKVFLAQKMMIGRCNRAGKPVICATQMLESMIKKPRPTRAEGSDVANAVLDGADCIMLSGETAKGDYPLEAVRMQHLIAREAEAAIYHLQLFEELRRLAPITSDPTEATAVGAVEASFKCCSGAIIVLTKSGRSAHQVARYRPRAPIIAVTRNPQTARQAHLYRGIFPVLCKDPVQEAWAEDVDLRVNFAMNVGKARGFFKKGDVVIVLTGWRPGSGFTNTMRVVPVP
# Sequence of Muscarinic acetylcholine receptor M1 (Rattus norvegicus) (P08482 whole entry, looked up): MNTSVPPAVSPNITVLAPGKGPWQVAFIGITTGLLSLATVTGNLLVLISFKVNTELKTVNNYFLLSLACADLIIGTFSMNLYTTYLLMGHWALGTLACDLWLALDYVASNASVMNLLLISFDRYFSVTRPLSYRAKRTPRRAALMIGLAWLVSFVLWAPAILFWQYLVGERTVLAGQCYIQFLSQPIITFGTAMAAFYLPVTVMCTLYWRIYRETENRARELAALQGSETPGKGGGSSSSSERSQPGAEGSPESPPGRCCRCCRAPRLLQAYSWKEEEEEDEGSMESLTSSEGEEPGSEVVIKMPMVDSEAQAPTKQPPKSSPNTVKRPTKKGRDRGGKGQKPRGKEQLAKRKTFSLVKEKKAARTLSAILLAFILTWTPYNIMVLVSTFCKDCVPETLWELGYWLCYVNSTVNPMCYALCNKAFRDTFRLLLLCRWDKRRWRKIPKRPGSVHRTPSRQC
smiles,measurement,setting,value
Oc1c(I)cc(Cl)c2cccnc12,Potency,[1],39.8 µM (active)
same,outcome,[2],inactive
same,Potency,[3],inactive
same,Potency,[4],31.6 µM (active)
Nc1cc(Cl)c(NC2=NCCN2)c(Cl)c1,outcome,[5],inactive
same,Potency,[6],inactive
same,outcome,[7],inactive
same,outcome,[8],inactive
Oc1ccc(O)cc1,Potency,[9],12.6 µM (active)
same,Potency,[1],25.1 µM (active)
same,outcome,[2],inactive
same,outcome,[10],inactive
same,outcome,[7],inactive
same,Potency,[11],31.6 µM (active)
same,outcome,[8],inactive
same,Potency,[4],12.6 µM (active)
same,Potency,[12],12.6 µM (active)
same,Potency,[13],50.1 µM (active)
same,Potency,[14],39.8 µM (active)
same,Potency,[15],39.8 µM (active)
same,Potency,[16],39.8 µM (active)
CN1[C@@H]2CC[C@H]1CC(OC(=O)c1c[nH]c3ccccc13)C2 (stereo partly specified),outcome,[5],inactive
same,outcome,[7],inactive
same,outcome,[8],inactive
Oc1c(I)cc(I)c2cccnc12,outcome,[2],inactive
CCCC(=O)Nc1ccc(OCC(O)CNC(C)C)c(C(C)=O)c1 (stereo unspecified),outcome,[2],inactive
CCCCOc1cc(C(=O)NCCN(CC)CC)c2ccccc2n1,outcome,[2],inactive
CCN(CC)CCOC(=O)C(c1ccccc1)C1CCCCC1 (stereo unspecified),outcome,[2],inactive
CC(C)(Oc1ccc(Cl)cc1)C(=O)O,outcome,[2],inactive
COc1cc(OC)cc(OC)c1,outcome,[2],inactive
CCn1cc(C(=O)O)c(=O)c2cnc(N3CCCC3)nc21,outcome,[2],inactive
CCCCC(CC)CN=C(N)NC(N)=NCCCCCCN=C(N)NC(N)=NCC(CC)CCCC (stereo unspecified),outcome,[2],inactive
CC(CCc1ccccc1)NCC(O)c1ccc(O)c(C(N)=O)c1 (stereo unspecified),outcome,[2],inactive
Oc1ccc(Cl)c2cccnc12,outcome,[2],inactive
CCCCc1nc(Cl)c(CO)n1Cc1ccc(-c2ccccc2-c2nn[nH]n2)cc1,outcome,[2],inactive
c1ccc(-c2ccc(C(c3ccccc3)n3ccnc3)cc2)cc1 (stereo unspecified),outcome,[2],inactive
CCCCOc1ccc(OCCCN2CCOCC2)cc1,outcome,[2],inactive
Cc1ccc(C(=O)C(C)CN2CCCCC2)cc1 (stereo unspecified),outcome,[2],inactive
CCN1CCN(c2cc3c(cc2F)c(=O)c(C(=O)O)cn3C2CC2)CC1,outcome,[2],inactive
O=C(O)CCCCC(=O)O,Potency,[1],inactive
same,Potency,[3],inactive
same,Potency,[17],inactive
same,Potency,[11],inactive
same,Potency,[18],inactive
same,Potency,[4],inactive
same,Potency,[12],inactive
same,Potency,[13],inactive
same,Potency,[14],inactive
same,Potency,[15],inactive
same,Potency,[16],inactive
CC(C)(C)CC(C)(C)c1ccc(OCCOCC[N+](C)(C)Cc2ccccc2)cc1,Potency,[1],20 µM (active)
same,outcome,[2],inactive
same,Potency,[11],50.1 µM (active)
same,Potency,[14],39.8 µM (active)
same,Potency,[15],39.8 µM (active)
OCc1ccccc1O,outcome,[2],inactive
